Sampled rows, rich in hits. Any-hit rate of the full collection: about 7.3%.
SMN2 splice up: qHTS Assay for Enhancers of SMN2 Splice Variant Expression; HEK293 SMN2-luciferase splicing reporter, luminescence, 30-36 h; Potency, µM (doses to about 46.1 µM), inactives show at the highest dose activity change, positive = activation, usual class: activators; 2.8% of 210,000 active; AID 1458, 2008; also: % of control where 0% means no effect; nearly all actives have a fitted effect of over 55% in size
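HEK293 cells carry an SMN2 […]–luciferase reporter in which exon 7 inclusion puts luciferase in frame. Cells were plated 10-12 h before compound addition, then incubated 30-36 h at 37C. ONE-Glo luminescence was read; sodium butyrate at 4.5 mM final served as control.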
NPC1 prom act: qHTS Assay for NPC1 Promoter Activators. Huh7 NPC1 promoter luciferase reporter, 24 h. Potency, µM (series often up to 9.22 µM), without a hit: at the top dose activation, most hits filed as activators. 2.4% of 320,000 active. AID 485313, 2010; also: % of control where 0% means no effect; nearly all actives have a fitted effect of over 60% in size
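Luminescence from an NPC1 promoter-driven luciferase reporter in stably transfected Huh7 cells was measured after 24 h compound treatment at 37 °C, followed by 10 min ambient incubation with luciferase detection reagent.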
FLuc modulator: qHTS profiling assay for firefly luciferase inhibitor/activator using purifed enzyme and Km concentrations of substrates (counterscreen for miR-21 project) | Luciferin 4-monooxygenase (Photinus pyralis), P08659 | 6.9% of 360,000 active | Potency, µM (highest dose often 57.5 µM), for inactives: at the top dose activity change, negative = inhibition, usual class: inhibitors | AID 588342, 2011 | purified FLuc, Km substrates, luminescence inhibition;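 also: plate controls were vehicle for no effect and reference inhibitor for full effect; nearly all actives have a fitted effect of over 55% in size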
Target sequence (P08659 whole entry, looked up): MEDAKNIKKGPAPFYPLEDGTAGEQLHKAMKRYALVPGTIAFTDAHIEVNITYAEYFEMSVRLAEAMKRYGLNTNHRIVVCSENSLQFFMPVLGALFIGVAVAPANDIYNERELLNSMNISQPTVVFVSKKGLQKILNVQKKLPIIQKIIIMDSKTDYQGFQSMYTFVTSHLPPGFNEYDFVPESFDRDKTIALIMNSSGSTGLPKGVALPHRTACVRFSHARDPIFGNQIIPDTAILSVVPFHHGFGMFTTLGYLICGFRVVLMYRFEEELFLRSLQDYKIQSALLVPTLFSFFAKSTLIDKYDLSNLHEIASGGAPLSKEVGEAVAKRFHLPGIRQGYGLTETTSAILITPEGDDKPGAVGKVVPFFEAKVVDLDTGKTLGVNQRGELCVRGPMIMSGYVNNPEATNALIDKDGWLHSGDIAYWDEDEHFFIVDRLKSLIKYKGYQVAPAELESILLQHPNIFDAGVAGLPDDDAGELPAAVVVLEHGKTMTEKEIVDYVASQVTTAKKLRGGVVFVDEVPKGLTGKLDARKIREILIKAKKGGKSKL
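Purified P. pyralis luciferase, 10 nM final, with Km-level 10 uM D-luciferin and 10 uM ATP in 50 mM Tris acetate pH 7.5, 10 mM Mg acetate, 0.01% Tween-20, 0.05% BSA; 6-point qHTS titration about 60 µM downward; luminescence read.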
uPA surface inh: qHTS for Inhibitors of Cell Surface uPA Generation; 0.31% of 330,000 active; Potency, µM (top dose mostly 38.3 µM), inactives show at the highest dose activity change, negative = inhibition, usual class: inhibitors; AID 540303, 2011; cell surface uPA generation assay, qHTS; active = well fitted inhibition curve with a large enough effect; inconclusive = small, poorly fitted or top-dose-only effect; inactive = no such curve, though single readings can be large or run the other way; tested in mouse RAW 264.7 cells; also: % is scaled to controls: 0 for no effect and ±100 for the full control effect; nearly all actives have a fitted effect of over 55% in size
ELG1 genotoxic: qHTS screen for small molecules that induce genotoxicity in human embryonic kidney (HEK293T) cells expressing luciferase-tagged ELG1. HEK293T ELG1-luciferase reporter, luminescence, 16 h. Potency, µM (top dose mostly 46 µM), for the others: top-dose activity change, positive = activation, most hits filed as activators. 1.3% of 330,000 active. AID 504466, 2011; also: % of control where 0% means no effect; nearly all actives have a fitted effect of over 60% in size
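Luminescence read-out: rising ELG1-luciferase signal, reflecting elevated ELG1 protein under genetic stress, flags genotoxic compounds. Cells were treated for 16 hr at 37 °C before ONE-Glo detection.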
Rab9 prom act: qHTS Assay for Rab9 Promoter Activators; Huh7 Rab9 promoter-luciferase reporter, luminescence, 24 h; Potency, µM (doses to about 9.22 µM), inactives show at the top dose activation, negative = inhibition, most hits filed as activators; 2.8% of 320,000 active; AID 485297, 2010; also: % of control where 0% means no effect; nearly all actives have a fitted effect of over 60% in size
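Cell-based reporter: Huh7 stable for Rab9 promoter-driven luciferase, plated in reduced-serum medium with 10% FBS at 1500 cells/well, compound-treated 24 h at 37 °C, luminescence read after 10 min reagent.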
Active calls of the source: *; ? = inconclusive; nt = not tested or not shown; [ ] = remark or other dose. Unless noted, calls follow the shape of the dose curve; as a rule, active = well fitted curve in the direction sought with a large enough effect; inconclusive = small, poorly fitted or top-dose-only effect, or another doubt; inactive = no such curve, though single readings can be large; an effect the other way counts as inactive or inconclusive. Potency is read from the fitted curve at half-maximal effect.

SMILES | SMN2 splice up | NPC1 prom act | FLuc modulator | uPA surface inh | ELG1 genotoxic | Rab9 prom act
COc1ccc(-c2nc(CCl)cs2)cc1 | 5% | 18% | 9.5µM* | ? | ? | ?
COc1ccc(-c2cc(C(=O)N3CCCCC3)c3ccccc3n2)cc1 | nt | 16% | 5.4µM* | -7% | 1% | 17%
CCn1cc(C(=O)NCc2ccccc2Cl)c(=O)c2cc(S(=O)(=O)N3CCc4ccccc4C3)ccc21 | 13% | nt | 5% | nt | nt | nt
C=C(C)COc1ccc2c(C)c(CC(=O)OC)c(=O)oc2c1C | -36% | ? | 9.5µM* | -21% | 9.2µM* | ?
CCOC(=O)N1CCc2c(sc(NCc3ccc(OC)c(Br)c3)c2C(=O)Nc2cc(OC)ccc2OC)C1 | nt | nt | -7% | nt | nt | nt
Cn1c(=O)c2ccccc2n(Cc2ccccc2Cl)c1=O | nt | -1% | -2% | -4% | 3% | -6%
CC[C@@]12CCCN3CCc4c(n(c5ccccc45)[C@](O)(C(=O)OC)C1)[C@H]32 | 5%[20.6 µM] | nt | nt | nt | nt | nt
CCn1nnc2cc(C(=O)Nc3cc(C)ccc3C)ccc21 | nt | nt | 7% | nt | nt | nt
N/C(=N\OC(=O)COc1cc(Cl)c(Cl)cc1Cl)c1ccccn1 | 11µM* | 0.79µM* | 2.4µM* | 2% | ? | 1.1µM*
Cc1cc(C)c(NC(=O)Cn2c(=O)n(-c3ccc(F)cc3)c(=O)c3c(C)c(C(=O)N(C)C)sc32)c(C)c1 | nt | nt | -3% | nt | nt | nt
CC(=O)Oc1ccc2c3c(c(=O)oc2c1)CCCC3 | nt | -5% | -7% | 20% | 3% | 3%
COc1ccc(CNC(=O)C(=O)NCC(c2cccnc2)N2CCN(c3ccccc3)CC2)cc1 (centres undefined) | nt | nt | -1% | nt | nt | nt
Cc1cc(=O)oc(C)c1C(=O)OCC(=O)c1ccc(Cl)cc1 | -14% | 18% | 12µM* | 4% | 5% | 27%
Cc1ccsc1/C=C/C1=Cc2c(sc(NC(=O)CSc3n[nH]c(N)n3)c2C#N)C(C)(C)C1 | 4% | -1% | -5% | nt | -4% | -1%
c1ccc(-c2cc(-c3ccccc3)ncn2)cc1 | nt | nt | nt | -1% | nt | nt
COc1ccc(N2CCN(Cc3nc4c(c(=O)n(C)c(=O)n4C)n3C(C)C)CC2)cc1 | nt | nt | -1% | nt | nt | nt
Cc1cc(C(=O)CSc2nnc(-c3cccnc3)n2-c2ccccc2)c(C)n1CC1CCCO1 (centres undefined) | -24% | 21% | 19µM* | -8% | 12% | ?
Cc1cccc(CCNC(=O)C2CCCN(S(=O)(=O)c3ccc4c(c3)oc(=O)n4C)C2)c1 (centres undefined) | -3% | nt | -1% | nt | nt | nt
Cc1ccc(-c2cc(C(=O)NCC3CCCO3)c3ccccc3n2)cc1C (centres undefined) | 16% | 6% | 6.7µM* | 2% | -6% | 3%
CCOC(=O)C1CCCN(C(=O)c2ccc3oc(CCc4ccccc4)nc3c2)C1 (centres undefined) | nt | ? | 13µM* | 7% | 12% | 30%
O=C(/C=C/c1ccco1)Nc1cc(Cl)ccc1C(=O)O | 3% | 3% | 19µM* | -2% | 1% | -4%
O=C(CNC(=O)c1ccc2c(c1)OCCO2)N/N=C/c1ccc([N+](=O)[O-])cc1 | nt | -5% | 0% | 4% | ? | 2%
COc1ccc(-c2coc3cc(O)cc(O)c3c2=O)cc1 | 18µM* | 2.2µM* | 6µM* | ? | 23µM* | 2.8µM*
CC(C(=O)Nc1ccc(Br)cc1)N(C)CC(=O)NCc1ccco1 (centres undefined) | nt | 0% | -2% | -5% | -2% | -1%
O=C(COC(=O)c1cnccn1)c1ccc(C2CCCCC2)cc1 | nt | -1% | 2.4µM* | 3% | 0% | 2%
SMILES | SMN2 splice up | NPC1 prom act | FLuc modulator | uPA surface inh | ELG1 genotoxic | Rab9 prom act
O=C(OCc1nc2ccccc2s1)c1ccc(Br)o1 | 19% | -5% | ? | 5% | 14% | 0%
c1ccc2c(N3CCNCC3)nc(-c3ccoc3)nc2c1 | 1% | nt | nt | nt | nt | nt
c1ccc(C2CCCN(Cc3nc(CC4CC4)no3)CC2)cc1 (centres undefined) | 5% | 11% | 24µM* | 5% | 12% | 24%
Cc1ccc(C(=O)NCC(c2ccc(Cl)cc2)N2CCCCC2)cc1 (centres undefined) | nt | nt | -2% | nt | nt | nt
CCOc1cc(C(=O)NC(CC(=O)O)c2ccc(OC3CCCC3)cc2)cc(OCC)c1OCC (centres undefined) | nt | -4% | -1% | 2% | -3% | -1%
CC1(C)Cc2c(sc(NC(=O)C(=O)N3CCCC3)c2C(=O)O)CO1 | nt | 1% | -2% | 6% | 3% | -5%
COc1ccc(NC(=S)N2CCC(C(=O)c3ccc(C)cc3)CC2)cc1 | nt | 1% | ? | -26% | -3% | -6%
COc1ccc(NC(=O)c2ccc(NS(=O)(=O)c3cccc4cccnc34)cc2)cc1 | nt | -5% | ? | -6% | 9% | 0%[1.84 µM]
COc1ccc(/C=C2\Oc3cc(OCC(=O)N4CCC(C(=O)O)CC4)ccc3C2=O)c(OC)c1 | nt | 0% | 6.7µM* | -6% | 1% | -7%
Cc1ccc(O)c(-n2nc3ccccc3n2)c1 | nt | 3.2µM* | 2.7µM* | -2% | ? | 3.2µM*
CC1=C(C(=O)Nc2cccnc2)C(c2cccc(Br)c2)n2nc(SCc3ccccc3)nc2N1 (centres undefined) | -1% | nt | 0% | nt | nt | nt
C=CCNC(=O)c1c(Cl)cnn1-c1ccc(C)cc1 | nt | 2µM* | 17µM* | 0% | ? | 3.2µM*
Cc1ccc2nc(-c3ccc(NC(=O)c4ccco4)cc3)[nH]c2c1 | 7.9µM* | 1.6µM* | 3µM* | nt | 2.1µM* | 3.5µM*
Fc1ccc(C[n+]2csc3ccccc32)cc1 | 2% | -4% | 7.6µM* | -3% | 4% | 2%
COc1ccc(-n2c(SCC(=O)NC3CCCCC3)nc3c([nH]c4ccccc43)c2=O)cc1 | nt | nt | 0% | nt | nt | nt
Cc1ccc2nc(NC(=O)c3ccc4c(c3)OCO4)sc2c1 | 11µM* | 1.6µM* | 0.95µM* | -6% | 14% | 1.1µM*
CCOC(=O)c1sc(N/N=C/c2cccc(C)c2)nc1C | 20% | ? | 8.5µM* | 8% | 11% | ?
COc1ccc(C)cc1NC(=O)CSc1nc(=O)n(Cc2ccccn2)c2c1CCC2 | nt | nt | -7% | nt | nt | nt
CCC(=O)N/C(N)=N/c1nc2ccccc2o1 | nt | 4µM* | 11µM* | -1% | ? | 1.1µM*
COc1ccc(CNC(=O)CCCn2ncn3c(cc4occc43)c2=O)cc1 | nt | 0% | 4% | -5% | 1%[9.26 µM] | -2%
CCOc1ccccc1NC(=O)N1CC(CC)Oc2ccccc21 (centres undefined) | nt | nt | -2% | nt | nt | nt
Clc1ccc(Sc2cnc3ccccc3n2)cc1 | -6% | nt | 15µM* | -1% | nt | nt
CCOc1ccc(CCNC(=O)c2ccc(C)c(-n3c(C)nc4cccnc43)c2)cc1OCC | nt | nt | 4% | nt | nt | nt
COc1ccc(CCNc2nc(-c3cccnc3)nc3ccccc23)cc1OC | nt | 0% | -18% | 5% | -3% | -1%
